Source: PubChem (The Scripps Research Institute Molecular Screening Center)
Rows were chosen to be rich in hits. Some 1.1% of all compounds tested hit in one or more screens of this group.
HTR5A inv ctr: HTR5A inverse agonists in luminescence cell assay, primary screen, counter-screen for OPRM1-OPRD1 heterodimer inverse agonist project, full-deck HTS; 5-hydroxytryptamine receptor 5A (Homo sapiens), P47898; HTR5A cell line, inverse agonism; inhibition, % at 9.3 µM; 340,000 tested, 0.083% active; in the data active = inhibition mostly above about 23%, no sharp cut-off; inactive = mostly below about 18%;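 also: 0% = cells with DMSO and 100% = no-cell wells with DMSO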
HTR5A ag ctr: HTR5A agonists in luminescence cell assay, primary screen, counter-screen for OPRM1-OPRD1 heterodimer agonist project, full-deck HTS; AID 504692, 2011; cell-based; 340,000 tested, 0.61% active; activation, % at 9.3 µM; 5-hydroxytryptamine receptor 5A (Homo sapiens), P47898; in the data active = activation mostly above about 9.5%, no sharp cut-off; inactive = mostly below about 7.6%;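 also: 0% = cells with vehicle only and 100% = reference agonist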
MOR-DOR inv ag: inverse agonists of MOR-DOR heterodimerization, primary screen, cell-based, luminescence; Mu-type opioid receptor (Homo sapiens) + Delta-type opioid receptor (Homo sapiens), …; cell-based MOR-DOR heterodimer luminescence, inverse agonism; inhibition, % at 9.3 µM; 340,000 tested, 0.21% active; AID 504357, 2011; in the data active = inhibition above about 22%, passing the limit was not always enough;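 also: 0% = cells with DMSO and 100% = wells without cells with DMSO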
Target sequence (P35372 whole entry, looked up): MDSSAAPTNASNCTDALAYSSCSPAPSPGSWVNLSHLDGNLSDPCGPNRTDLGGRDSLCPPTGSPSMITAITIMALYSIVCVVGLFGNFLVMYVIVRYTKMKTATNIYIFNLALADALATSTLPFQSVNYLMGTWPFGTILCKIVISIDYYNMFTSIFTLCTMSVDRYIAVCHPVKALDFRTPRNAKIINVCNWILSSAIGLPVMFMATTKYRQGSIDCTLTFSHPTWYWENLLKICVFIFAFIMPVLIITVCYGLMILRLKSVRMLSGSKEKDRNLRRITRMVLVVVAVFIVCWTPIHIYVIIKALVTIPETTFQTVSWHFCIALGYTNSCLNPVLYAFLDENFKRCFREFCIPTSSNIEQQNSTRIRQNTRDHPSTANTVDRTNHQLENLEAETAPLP
Target sequence (P41143 whole entry, looked up): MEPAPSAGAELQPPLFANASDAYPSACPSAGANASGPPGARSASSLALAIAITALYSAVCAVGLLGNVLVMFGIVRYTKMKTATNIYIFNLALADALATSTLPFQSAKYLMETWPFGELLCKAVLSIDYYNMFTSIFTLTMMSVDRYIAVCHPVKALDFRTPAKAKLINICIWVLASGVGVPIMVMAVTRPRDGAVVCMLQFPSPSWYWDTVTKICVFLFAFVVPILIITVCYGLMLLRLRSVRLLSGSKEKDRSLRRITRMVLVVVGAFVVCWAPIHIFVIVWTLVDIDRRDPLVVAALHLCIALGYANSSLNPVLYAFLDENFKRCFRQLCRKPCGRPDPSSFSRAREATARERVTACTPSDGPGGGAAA
OPRM1-OPRD1 ag: agonists of OPRM1-OPRD1 heterodimerization, primary screen, cell-based, luminescence. Mu-type opioid receptor (Homo sapiens) + Delta-type opioid receptor (Homo sapiens), …. cells. activation, % at 9.3 µM. 340,000 tested, 0.3% active; in the data active = activation above about 18%;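 also: 0% = vehicle-treated cells and 100% = reference agonist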
MOR-DOR inv conf: inverse agonists of MOR-DOR heterodimerization, confirmation, cell-based, luminescence; inhibition, % at 9.3 µM; cells expressing OPRM1/OPRD1 heterodimer; shares compounds with MOR-DOR inv ag; 580 tested, 20% active; in the data active = inhibition above about 32%;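 also: 0% = cells with DMSO and 100% = wells lacking cells with DMSO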
HTR5A inv count: HTR5A inverse agonists, counter-screen for OPRM1-OPRD1 inverse agonist project, cell-based, luminescence | shares compounds with MOR-DOR inv ag | HTR5A-expressing cells, inverse agonism | inhibition, % at 9.3 µM | 580 tested, under 10 active | AID 504914, 2011; call rule not given here;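 also: 0% = cells with DMSO and 100% = no-cell wells with DMSO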
* marks the source's active call; other numbers are inactive results; i = inactive; . = not tested or not shown.

SMILES	HTR5A inv ctr	HTR5A ag ctr	MOR-DOR inv ag	OPRM1-OPRD1 ag	MOR-DOR inv conf	HTR5A inv count
CCOc1cccc(/C(O)=C2/C(=O)C(=O)N(CCOC)C2c2ccc(C)o2)c1 (stereo not drawn)	9	-5	12	-2	.	.
CC(=O)Nc1sc2c(c1C(c1ccccn1)N1CCCC1)CCCC2 (stereo not drawn)	12	-5	10	-2	.	.
CCOC(=O)c1ccc(-n2c(N)c(C(=O)NCC3CCCO3)sc2=S)cc1 (stereo not drawn)	-8	-4	34*	-7	i	-32
CC1(C)C(c2ccccc2)=NC(c2ccc(F)cc2)N1O (stereo not drawn)	-5	4	29*	-5	-13	-57
Cc1cc(C)n(C(=O)Cn2nc(C(F)F)cc2C)n1	-5	0	2	0	.	.
COc1ccc(CCNC(=O)C(=O)NCC2CCCN2S(=O)(=O)c2ccccc2)cc1 (stereo not drawn)	-13	5	4	-1	.	.
CCOC(=O)c1oc2ccccc2c1COC(=O)CNC(=O)c1ccc(C)cc1	16	-6	2	0	.	.
O=C(NCC1CC1)c1ccc2c3n(nc2c1)-c1ccccc1CO3	-5	2	13	-2	.	.
COc1ccc(S(=O)(=O)NNc2nc(C)cc(C)n2)cc1[N+](=O)[O-]	0	2	46*	-8	54*	2
COc1cc([N+](=O)[O-])cc(/C=N/NC(=O)c2ccc(C)nc2)c1O	8	-2	22*	-4	i	-30
Cc1ccccc1CN1C(=O)C(O)(CC(=O)c2ccncc2)c2ccccc21 (stereo not drawn)	3	-1	45*	-8	-84	-32
O=C1Nc2ccccc2C1=Nc1ccc2[nH]c3ccccc3c2c1	17	-4	49*	-9	i	-66
Cc1cccc(OC(C)C(=O)Nc2ccc(N3CCCCC3)cc2)c1 (stereo not drawn)	-7	2	-21	4	.	.
CC1(C)C(c2ccccc2)=NC(c2ccc(Br)cc2)N1O (stereo not drawn)	36	0	46*	-9	12	5
O=C(CCC(=O)OCC(=O)c1cccc([N+](=O)[O-])c1)Nc1ccccc1Cl	26	-12	77*	-17	-56	1
Cc1cc(C(=O)NNc2ccc(F)cc2)no1	4	1	36*	-7	i	-11
O=C(/C=C/c1ccccc1)NNc1ccc(Cl)cc1	14	-5	31*	-6	11	-7
O=C(ONC1=NCCCCC1)c1c(F)cccc1F	-27	5	-16	3	.	.
CCN(CC)S(=O)(=O)c1ccc2oc(Nc3ccccc3)nc2c1	-20	7	-43	8	.	.
CC(=O)C(Sc1nn(C)c(=S)s1)C(=O)Nc1ccccc1 (stereo not drawn)	16	-11	72*	-16	-266	-38
O=c1c2ccccc2nc(-c2ccc([N+](=O)[O-])cc2)n1O	0	0	3	-1	.	.
O=C1Nc2ccccc2C1=NN1CCCCCC1	20	-5	38*	-7	26	-2
CN(C)S(=O)(=O)c1cccc(C(=O)Nc2ccccc2[N+](=O)[O-])c1	9	-1	34*	-7	8	-8
O=c1c2c3c(sc2n2cnnc2n1Cc1ccccc1)CN(Cc1ccccc1)CC3	22	-8	34*	-6	-37	-27
Cc1ccc(C(=O)OCC(=O)c2ccc(S(=O)(=O)N3CCCCC3)cc2)o1	20	-7	52*	-8	i	-11
SMILES	HTR5A inv ctr	HTR5A ag ctr	MOR-DOR inv ag	OPRM1-OPRD1 ag	MOR-DOR inv conf	HTR5A inv count
COc1ccc(OC)c(NC(=O)c2nc(S(=O)(=O)Cc3ccccc3)ncc2Cl)c1	8	-2	12	-2	.	.
CCOc1ccccc1N(CC(=O)NCCc1ccc(OC)c(OC)c1)S(=O)(=O)c1ccccc1	4	5	-6	1	.	.
CSc1nccn1C(=O)c1ccccc1[N+](=O)[O-]	9	-2	-3	1	.	.
O=C(C1=C(Nc2ccccc2)c2ccccc2S(=O)(=O)N1)c1ccccc1	7	-3	32*	-6	19	14
CCN(CC)C(=O)CSc1nnc(-c2ccc(S(=O)(=O)N3CCOCC3)cc2)n1C	-24	1	15	-3	.	.
CCn1c(O)c(/C=N/N=C/c2ccc(OC)cc2)c2cc(C3=NNC(=O)CC3)ccc21	14	5	7	-1	.	.
Cc1cc(NC(=O)c2cc(-c3ccncc3)nc3c(C)cccc23)no1	8	-4	-3	1	.	.
CCCN1CCC(=O)N([C@H](COc2ccccc2)Cc2ccccc2)CC1	-1	3	3	0	.	.
Cc1ccc(NNC(=O)c2ccno2)cc1C	-3	6	61*	-12	-189	-27
O=C(CC(c1ccc(F)cc1)c1ccco1)N1CCCC1 (stereo not drawn)	-15	-5	0	0	.	.
O=C(CNC(=S)N(Cc1ccccc1)Cc1cccnc1)NCc1ccccc1	14	2	-4	1	.	.
CC1(C)CC(=O)C(C2(O)C(=O)N(Cc3ccccc3)c3ccccc32)CO1 (stereo not drawn)	18	-7	29	-6	.	.
O=S1(=O)N=C(N=Nc2c(O)[nH]c3ccccc23)c2ccccc21	17	-2	25*	-4	-4	5
O=C(N/C(=C/c1ccc(F)cc1)C(=O)N1CCCC1)c1ccccc1	-8	3	17	-3	.	.
O=C(CCN1C(=O)C2C3CCC(C3)C2C1=O)OCC(=O)c1cccc([N+](=O)[O-])c1 (stereo not drawn)	14	0	62*	-12	-8	7
CCC1=NC(c2ccc(Br)cc2)N(O)C1(C)C (stereo not drawn)	3	-1	33*	-6	25	-7
Cc1ccccc1NC(=S)NNc1ncc(C(F)(F)F)cc1Cl	26	-7	46*	-8	33*	15
CCCN(CCC)c1nc(-c2ccccn2)nc2ccccc12	3	-1	39*	-9	-159	-19
CNC(=S)Nc1ccc2[nH]c(=O)[nH]c2c1	-14	5	-3	1	.	.
CC1CC(C)CN(CC(=O)N2CCCc3c2c(=O)oc2ccc(OCc4ccccc4)cc32)C1 (stereo not drawn)	-2	7	-28	5	.	.
O=C(CN1C(=O)C(=O)c2ccccc21)c1ccc(Cl)cc1	1	1	46*	-8	-79	-9
O=C(NNc1ccccc1)c1ccc(Cl)c(Cl)c1	8	-2	40*	-9	54*	14
CC1CCN(C(=O)CN2C(=O)c3cccc4cccc(c34)C2=O)CC1	24	-2	8	-2	.	.
Oc1[nH]c2ccccc2c1/C=N/N1CCCCC1	9	-3	37*	-6	27	-15
Cc1c(C(=O)N(Cc2ccccc2)C2CCS(=O)(=O)C2)oc2ccccc12 (stereo not drawn)	-41	13	-13	2	.	.
Cc1ccc(NC(=S)NNC(=O)c2nn(C)cc2Cl)cc1	24	-7	29*	-5	-9	7
COc1cc(-n2nc(C)c3c2OC(N)=C(C#N)C3c2ccccc2)c(Cl)c(Br)c1O (stereo not drawn)	10	-4	34*	-8	20	15
